Data taken from PubChem BioAssay AID1159580 (chemical genetic matrix, 2015).
Several values for one entry are separate records, joined by “and”; a condition that tells them apart may be missing. Equal entries are not always repeated. Out of some 5,500 compounds screened, about 2,000 (36%) were called active. Another 18% or so got no clear call; they are omitted. Cut-off read from the data, not from the text of the source: active = normalized growth mostly below about 0.91 (no sharp cut-off); inconclusive = no clear call, values can overlap the other calls; inactive = mostly above about 0.92. Some of the results follow.

Assay: chemical genetic growth profiling, strain panel (AID 1159580);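 note: tested at 20 µM; growth read once vehicle control cultures reached saturation at 30 °C; 1 = growth at the plate median or of vehicle wells; lower values mean less growth of the strain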
Details: growth OD

Measured: normalized growth

CC[C@H]1OC(=O)[C@H](C)[C@@H](O[C@H]2C[C@@](C)(OC)[C@@H](O)[C@H](C)O2)[C@H](C)[C@@H](O[C@@H]2O[C@H](C)C[C@H](N(C)C)[C@H]2O)[C@](C)(O)C[C@@H](C)CN(C)[C@H](C)[C@@H](O)[C@]1(C)O
inactive: S. cerevisiae deletion strains, locus YAL013W, strain DEP1, hits give low values 0.993 | S. cerevisiae deletion strains, locus YBR021W, strain FUR4, hits give low values 0.96 | S. cerevisiae deletion strains, locus YBR229C, strain ROT2, hits give low values 0.988 | S. cerevisiae deletion strains, locus YCL029C, strain bik1, hits give low values 0.962 | S. cerevisiae deletion strains, locus YDL035C, strain GPR1, hits give low values 0.969 | S. cerevisiae deletion strains, locus YDL074C, strain BRE1, hits give low values 1.01 | S. cerevisiae deletion strains, locus YDL101C, strain DUN1, hits give low values 0.987 | S. cerevisiae deletion strains, locus YDL134C, strain PPH21, hits give low values 0.993 | S. cerevisiae deletion strains, locus YDL185W, strain tfp1, hits give low values 0.962 | S. cerevisiae deletion strains, locus YDL192W, strain arf1, hits give low values 0.96 | S. cerevisiae deletion strains, locus YDR101C, strain arx1, hits give low values 0.972 | S. cerevisiae deletion strains, locus YDR150W, strain NUM1, hits give low values 1 | S. cerevisiae deletion strains, locus YDR162C, strain NBP2, hits give low values 1.01 | S. cerevisiae deletion strains, locus YDR318W, strain mcm21, hits give low values 0.948 | S. cerevisiae deletion strains, locus YDR388W, hits give low values 0.978 | S. cerevisiae deletion strains, locus YDR502C, strain sam2, hits give low values 0.984 | S. cerevisiae deletion strains, locus YEL061C, strain CIN8, hits give low values 0.996 | S. cerevisiae deletion strains, locus YER110C, hits give low values 0.972 | S. cerevisiae deletion strains, locus YER155C, strain BEM2, hits give low values 0.991 | S. cerevisiae deletion strains, locus YER167W, strain BCK2, hits give low values 0.964 | S. cerevisiae deletion strains, locus YGL078C, strain dbp3, hits give low values 0.979 | S. cerevisiae deletion strains, locus YGL086W, strain mad1, hits give low values 0.951 | S. cerevisiae deletion strains, locus YGL248W, strain PDE1, hits give low values 0.992 | S. cerevisiae deletion strains, locus YGR078C, strain PAC10, hits give low values 1.02 | S. cerevisiae deletion strains, locus YGR135W, strain pre9, hits give low values 0.986 | S. cerevisiae deletion strains, locus YGR229C, strain SMI1, hits give low values 0.988 | S. cerevisiae deletion strains, locus YGR252W, strain gcn5, hits give low values 0.876 | S. cerevisiae deletion strains, locus YHR030C, strain SLT2, hits give low values 0.988 and 0.962 | S. cerevisiae deletion strains, locus YHR079C, strain IRE1 (second series), hits give low values 0.965 | S. cerevisiae deletion strains, locus YHR079C, strain IRE1, hits give low values 0.965 | S. cerevisiae deletion strains, locus YHR094C, strain hxt1, hits give low values 0.969 | S. cerevisiae deletion strains, locus YHR129C, strain ARP1, hits give low values 0.996 | S. cerevisiae deletion strains, locus YHR200W, strain rpn10, hits give low values 0.977 | S. cerevisiae deletion strains, locus YIL066C, strain RNR3, hits give low values 0.987 | S. cerevisiae deletion strains, locus YIL073C, strain SPO22, hits give low values 0.895 | S. cerevisiae deletion strains, locus YIL125W, strain kgd1, hits give low values 0.983 | S. cerevisiae deletion strains, locus YIR030C, strain dcg1, hits give low values 0.975 | S. cerevisiae deletion strains, locus YJL095W, strain BCK1, hits give low values 1.03 and 0.999 | S. cerevisiae deletion strains, locus YJL134W, strain LCB3, hits give low values 0.992 | S. cerevisiae deletion strains, locus YJL168C, strain set2, hits give low values 0.979 | S. cerevisiae deletion strains, locus YJL187C, strain SWE1 (second series), hits give low values 0.993 | S. cerevisiae deletion strains, locus YJR043C, strain POL32, hits give low values 0.966 | S. cerevisiae deletion strains, locus YJR066W, strain TOR1, hits give low values 0.956 | S. cerevisiae deletion strains, locus YJR075W, strain HOC1, hits give low values 1 | S. cerevisiae deletion strains, locus YKL009W, strain mrt4, hits give low values 0.992 | S. cerevisiae deletion strains, locus YKL068W, hits give low values 0.995 | S. cerevisiae deletion strains, locus YKL085W, strain MDH1 (second series), hits give low values 0.974 | S. cerevisiae deletion strains, locus YKL085W, strain MDH1, hits give low values 0.974 | S. cerevisiae deletion strains, locus YKL190W, strain CNB1, hits give low values 0.996 | S. cerevisiae deletion strains, locus YKR001C, strain vps1, hits give low values 0.961 | S. cerevisiae deletion strains, locus YLR039C, strain RIC1, hits give low values 0.965 | S. cerevisiae deletion strains, locus YLR058C, strain SHM2, hits give low values 0.992 | S. cerevisiae deletion strains, locus YLR102C, strain apc9, hits give low values 0.976 | S. cerevisiae deletion strains, locus YLR113W, strain HOG1, hits give low values 0.986 | S. cerevisiae deletion strains, locus YLR262C, strain YPT6, hits give low values 0.999 | S. cerevisiae deletion strains, locus YLR268W, strain sec22, hits give low values 0.994 | S. cerevisiae deletion strains, locus YLR330W, strain CHS5, hits give low values 0.991 | S. cerevisiae deletion strains, locus YLR342W, strain FKS1 (second series), hits give low values 0.963 | S. cerevisiae deletion strains, locus YLR371W, strain rom2, hits give low values 0.964 | S. cerevisiae deletion strains, locus YLR418C, strain cdc73, hits give low values 1.03 | S. cerevisiae deletion strains, locus YML016C, strain PPZ1, hits give low values 0.991 | S. cerevisiae deletion strains, locus YML032C, strain rad52, hits give low values 0.942 | S. cerevisiae deletion strains, locus YML124C, strain tub3, hits give low values 0.984 | S. cerevisiae deletion strains, locus YMR078C, strain ctf18, hits give low values 0.964 | S. cerevisiae deletion strains, locus YMR223W, strain ubp8, hits give low values 0.949 | S. cerevisiae deletion strains, locus YMR263W, strain SAP30, hits give low values 1 | S. cerevisiae deletion strains, locus YMR307W, strain GAS1, hits give low values 0.788 | S. cerevisiae deletion strains, locus YNL067W, strain RPL9B, hits give low values 1.01 | S. cerevisiae deletion strains, locus YNL128W, strain TEP1, hits give low values 1 | S. cerevisiae deletion strains, locus YNL153C, strain GIM3, hits give low values 1.03 | S. cerevisiae deletion strains, locus YNL183C, strain NPR1, hits give low values 0.92 | S. cerevisiae deletion strains, locus YNL233W, strain BNI4, hits give low values 1.01 | S. cerevisiae deletion strains, locus YNL250W, strain rad50, hits give low values 0.978 | S. cerevisiae deletion strains, locus YNL271C, strain bni1, hits give low values 0.976 | S. cerevisiae deletion strains, locus YNL298W, strain CLA4, hits give low values 0.972 | S. cerevisiae deletion strains, locus YNL307C, strain MCK1, hits give low values 0.945 | S. cerevisiae deletion strains, locus YNL322C, strain KRE1, hits give low values 0.995 | S. cerevisiae deletion strains, locus YNR052C, strain pop2, hits give low values 0.957 | S. cerevisiae deletion strains, locus YOL006C, strain TOP1, hits give low values 0.951 | S. cerevisiae deletion strains, locus YOL012C, strain htz1 1.44 | S. cerevisiae deletion strains, locus YOL147C, strain pex11, hits give low values 0.981 | S. cerevisiae deletion strains, locus YOR061W, strain CKA2, hits give low values 0.972 | S. cerevisiae deletion strains, locus YOR069W, strain VPS5, hits give low values 0.989 | S. cerevisiae deletion strains, locus YOR136W, strain idh2, hits give low values 0.969 | S. cerevisiae deletion strains, locus YOR144C, strain elg1, hits give low values 0.976 | S. cerevisiae deletion strains, locus YOR184W, strain ser1, hits give low values 0.973 | S. cerevisiae deletion strains, locus YOR231W, strain MKK1, hits give low values 0.968 | S. cerevisiae deletion strains, locus YOR316C, strain cot1, hits give low values 0.978 | S. cerevisiae deletion strains, locus YPL055C, strain LGE1, hits give low values 1.01 | S. cerevisiae deletion strains, locus YPL241C, strain CIN2, hits give low values 0.994 | S. cerevisiae deletion strains, locus YPL256C, strain CLN2, hits give low values 0.963 | S. cerevisiae deletion strains, locus YPR119W, strain clb2, hits give low values 0.981 | S. cerevisiae deletion strains, locus YPR141C, strain kar3, hits give low values 0.98 | S. cerevisiae deletion strains, locus YPR163C, strain tif3, hits give low values 0.974 | S. cerevisiae deletion strains, locus YPR167C, strain met16, hits give low values 0.984 | S. cerevisiae deletion strains, strain wtn01, hits give low values 0.978 | S. cerevisiae strains, strain wild type, hits give low values 0.982
